# This is a sample that favours compounds with a hit; in the whole collection about 2.4% have one here.
# Cruzain noTriton: inhibitors of Trypanosoma cruzi cruzain without detergent; P25779; Potency, µM, inactives show max response, negative = inhibition, usual class: inhibitors; AID 1476; hit rate 2.3% among 200,000; purified cruzain, Z-FR-AMC fluorescence, no detergent;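 further: plate controls were enzyme without inhibitor for no effect and buffer without enzyme for full effect; nearly all actives have a fitted effect of over 40% in size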
# Target sequence (P25779 123-467 limits assumed): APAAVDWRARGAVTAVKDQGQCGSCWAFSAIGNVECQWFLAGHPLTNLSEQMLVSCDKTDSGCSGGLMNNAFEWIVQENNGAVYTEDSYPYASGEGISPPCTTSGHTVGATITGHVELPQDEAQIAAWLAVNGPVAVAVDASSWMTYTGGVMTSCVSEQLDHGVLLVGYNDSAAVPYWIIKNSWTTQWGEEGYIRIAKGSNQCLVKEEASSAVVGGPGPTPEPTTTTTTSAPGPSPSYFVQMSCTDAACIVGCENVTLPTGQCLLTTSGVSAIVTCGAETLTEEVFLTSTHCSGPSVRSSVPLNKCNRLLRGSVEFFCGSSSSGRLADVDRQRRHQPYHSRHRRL
#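 Purified cruzain at 1.5 nM, pre-incubated 15 min with compound at room temperature in 100 mM sodium acetate pH 5.5, 5 mM DTT, 0.00005% Triton X-100. Reaction started with 2 uM Z-FR-AMC; AMC fluorescence increase over 60 s gives rate.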
# Cruzain inh Det: cruzain (T. cruzi) inhibition with detergent; P25779; purified cruzain, Z-FR-AMC fluorescence, 0.01% Triton; Potency, µM, for the others: max response, negative = inhibition, usual class: inhibitors; hit rate 0.43% among 200,000; AID 1478;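 further: plate controls were neutral wells for no effect and buffer without enzyme for full effect; nearly all actives have a fitted effect of over 40% in size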
#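 Enzyme 1.5 nM, Z-FR-AMC 2 uM, NaOAc 100 mM pH 5.5, DTT 5 mM, Triton X-100 0.01%; 15 min RT compound preincubation; kinetic ex360/em450, 60 s delta.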
# * marks the source's active call; other numbers are inactive results; ? = inconclusive. The call rests on the fitted dose curve; in most records, active means well fitted curve in the direction sought with a large enough effect; inconclusive means small, poorly fitted or top-dose-only effect, or another doubt; inactive means no such curve, though single readings can be large; an effect the other way counts as inactive or inconclusive. Potency means the concentration at half of the fitted maximal effect.
SMILES,Cruzain noTriton,Cruzain inh Det
O=C(NCCCN1CCOCC1)c1ccc(CNS(=O)(=O)c2ccc(F)cc2)cc1,0%,5%
O=C(CCCN1C(=O)/C(=C/c2cccc(Br)c2)SC1=S)Nc1ccccn1,25µM*,-4%
CCCCOc1ccc(C(=O)Nc2nc3c(s2)CC(C)CC3)cc1 (configuration not stated),15%,-3%
Cc1ccc(S(=O)(=O)NCC(c2ccc(N(C)C)cc2)N2CCc3ccccc32)cc1 (configuration not stated),-4%,-4%
O=c1ccc(S(=O)(=O)N2CCC(Cc3ccccc3)CC2)c[nH]1,-14%,5%
Cc1ccc(NC(NC(=O)Cc2ccccc2)C(Cl)(Cl)Cl)cc1 (configuration not stated),-1%,-8%
COc1ccc(-c2nc(C(=O)Nc3cccc(C(C)=O)c3)nn2-c2ccc(Cl)cc2)cc1,-20%,-3%
NNC(=O)c1ccc(COc2ccccc2)cc1,9%,-1%
C=CCn1cc(/C=N\NC(=O)c2cc3c(ccc4ccccc43)o2)c2ccccc21,16µM*,0%
COCCn1c(-c2ccco2)csc1=Nc1cccnc1,0%,-3%
COc1ccc2c(c1OC)C(=O)N1N=C(c3ccc(Br)cc3)CC21 (configuration not stated),-2%,0%
CC(C1CC1)N(C(=O)c1ccccc1O)c1ccccc1 (configuration not stated),-1%,-2%
O=C(/C=C/Nc1ccc([N+](=O)[O-])cc1)c1ccc(Br)cc1,20µM*,-2%
CCOc1ccc(C2C(=O)N(C3CCCCC3)CC(=O)N2C2CCCC2)cc1OC (configuration not stated),-8%,0%
Cc1cc(C(=O)COC(=O)CC2Sc3ccccc3NC2=O)c(C)n1-c1ccc(Br)cc1 (configuration not stated),4µM*,2%
Nc1c(C(=O)Nc2nc3ccccc3s2)sc2nc(-c3cccs3)ccc12,7.9µM*,-9%
Cc1cc(NC(=O)CN(C)S(=O)(=O)c2ccc3c(c2)CCCC(=O)N3)ccc1Br,2%,-5%
Clc1ccc(C2=Nn3c(nnc3-c3cc(-c4ccccc4)n[nH]3)SC2)cc1,-20%,0%
CCCCNC(=O)NS(=O)(=O)c1ccc(C)cc1,8%,-1%
CCCCOc1ccc(S(=O)(=O)NC(=O)NCc2ccc(OCCC)cc2)cc1,25µM*,0%
COc1ccc(C2CC(O)(C(C)(C)O)NO2)cc1 (configuration not stated),6%,1%
CCOc1ccc2nc(NC(=O)Nc3ccccc3)sc2c1,?,4%
Cc1ccc(CNC(=O)c2cc3c(-c4ccc(Cl)cc4)nn(C)c3s2)o1,-10%,-2%
O=C(NC1(C(F)(F)F)C(=O)Nc2c1c(=O)[nH]c(=O)n2-c1ccc(Cl)cc1)c1ccccc1F (configuration not stated),-14%,0%
O=C(Nc1cccc(Cl)c1)N1CCC(CN2CCOCC2)CC1,-1%,0%
SMILES,Cruzain noTriton,Cruzain inh Det
COC(=O)c1ccccc1Sc1c(/C=N/OC(=O)c2ccccc2)c(C(F)(F)F)nn1C,7%,0%
CN1CCN(c2ncc3nc(-c4ccccc4)c(=O)n(-c4ccccc4)c3n2)CC1,?,25µM*
Nc1nnnn1/N=C/c1ccccc1C(F)(F)F,2%,-8%
COc1c(C)cccc1C(=O)NC(=S)Nc1ccc2c(c1)Cc1ccccc1-2,20µM*,2%
CCCCCCNC(=O)C(C#N)c1nc2ccccc2nc1N1CCCC1 (configuration not stated),-16%,-9%
Cc1ccc(O)c(/C=N/NC(=O)c2[nH]ncc2Br)c1,4%,-6%
COc1cccc(Nc2ncc3nc(C)c(=O)n(C)c3n2)c1,-17%,4%
Cc1ccc2c(c1)n([O-])c1c([n+]2=O)CCCC1,-4%,6%
CCN(CC)CCCNC(=O)c1[nH]c(C)c(C(=O)NC2CCCCC2)c1C,-2%,5%
COc1ccccc1N1CCN(C(=O)CSc2ncnc3scc(-c4ccccc4)c23)CC1,6%,0%
Cc1ccc(S(=O)(=O)N(C)c2ccc(OCC(=O)Nc3nc4c(ccc5ccccc54)s3)cc2)cc1,4µM*,-1%
CCCc1sc(N2CCCC(C(N)=O)C2)nc1-c1ccccc1 (configuration not stated),?,-3%
Cc1c(C(=O)N2CCN(c3ccccn3)CC2)sc2ncnc(N3CCOCC3)c12,-1%,3%
COc1ccc(C2=C(C)C(=O)N(Cc3ccc(C(=O)NCc4cccc(C)c4)cc3)S2(=O)=O)cc1,25µM*,-19%
COc1cc(NC(=S)NC(=O)c2ccc(C(C)(C)C)cc2)ccc1NC(=O)c1cccs1,13µM*,3%
Cc1cc[n+](CC(=O)Nc2cc(C(F)(F)F)ccc2Cl)cc1,-4%,-1%
